Measurements from PubChem BioAssay (Tox21).
Unmarked numbers belong to inactive results. Calls come from the whole dose curve; as a rule, active = well fitted curve in the direction sought with a large enough effect in the repeat runs; inconclusive = weak or mixed curves; inactive = flat fitted curve, though single readings scatter.

experiment: qHTS assay to test for compound auto fluorescence at 460 nm (blue) in HepG2 cell free culture (AID 720685); conditions: Cell-free culture medium, blue autofluorescence 405/460 nm; series mostly up to 91.3 µM; fluorescence, % of fluorescent control: at the top concentration
Excerpt: U.S. Tox21 Program National Center for Advancing Translational Sciences [NCATS] NIH Chemical Genomics Center [NCGC] U.S. Environmental Protection Agency [EPA] National Institutes of Environmental Health Sciences [NIEHS] National Toxicology Program [NTP] U.S. Food and Drug Administration [FDA] Tox21 Assay Overview: Compound auto fluorescence often interferes with screening of the compound library against various biological targets and signaling pathways. Some of these compounds may have fluorophoric properties. Such properties may interfere with the assay outputs resulting in false positives and/or negatives. To decrease such complications and ensure the compound activities are relevant in terms of biological response, the Tox21 10K compound library was screened for auto fluorescence. From the fluorophores used as reporter signals in our screening assays, the auto fluorescence equivalencies of compounds against three fluorophores have been evaluated: Triamterene, Fluorescein and Rose Bengal sodium for blue, green and red fluorescence, respectively. The fluorescence intensities were measured using Excitation/Emission wavelengths at 405/460nm, 485/535nm and 540/590nm for blue, green and red labels, respectively. This assay includes the blue fluorescence data.
Tox21 Assay Protocol Summary: 5 uL of culture medium (MEM containing 10% FBS) per well was dispensed into black wall/clear bottom 1536-well plates using a Multidrop Combi Dispenser (ThermoFisher Scientific, Waltham, MA). After 23 nL compound or DMSO vehicle was transferred into assay plate by a pintool work station (Kalypsys, San Diego, CA), fluorescence intensities in the assay plates were measured by an Envision (PerkinElmer, Shelton, CT) plate reader using three labels for measuring blue, green and red fluorescence at […] 460, 535 and 590nm respectively.
% is set by controls: 0 for no effect and ±100 for the full control effect.

Row | Compound | fluorescence, % of fluorescent control
1 | CC1(C)C(=O)NC(=O)NC1=O | 0.0082%
2 | Cc1cccc(C#N)c1 | 0.0559%
3 | CC(CCc1ccccc1)NC(C)C(O)c1ccc(O)cc1 (stereo not given) | 0.0033% [at 46 µM]
4 | O=CNC(N1CCN(C(NC=O)C(Cl)(Cl)Cl)CC1)C(Cl)(Cl)Cl (stereo not given) | 0.0878%
5 | OC(c1ccccc1)(c1ccccc1)C1CCNCC1 | -0.0381% [at 18.6 µM]
6 | COC(=O)c1ccccc1S(=O)(=O)NC(=O)N(C)c1nc(C)nc(OC)n1 | -0.0214% [at 95.7 µM]
7 | OC(c1ccc(F)cc1)(c1cncnc1)c1ccccc1Cl (stereo not given) | -0.0063%
8 | N#CCNCC#N | 0.0319%
9 | N#Cc1ccncc1 | -0.115% [at 95.7 µM]
10 | COc1cc(OC)nc(NC(=O)NS(=O)(=O)c2ncccc2OCC(F)(F)F)n1 | 0.0735%
11 | N#CCCC#N | -0.0403%
12 | Nc1cc2c3c(c1)C(c1ccccc1)=N[C@@H](NC(=O)c1cccnc1)C(=O)N3CC2 | 0.763%
13 | CSc1ccc(C(=O)C(C)(C)N2CCOCC2)cc1 | -0.0038%
14 | CCCCOC(=O)c1ccccc1C(=O)O | -0.0759%
15 | ClCC(Cl)Cl | 0.0331% [at 95.7 µM]
16 | CC(=O)C(Cl)Cl | -0.0578% [at 95.7 µM]
17 | CC(C)CC(N(C)C)C1(c2ccc(Cl)cc2)CCC1 (stereo not given) | -0.0771% [at 46 µM]
18 | Cc1cc(C)nc(Nc2ccccc2)n1 | 0.0026%
19 | COP(=S)(OC)Oc1ccc(S(N)(=O)=O)cc1 | -0.0467% [at 46 µM]
20 | CCCCOC(=O)c1ccccc1N | 0.0309%

Row | Compound | fluorescence, % of fluorescent control
21 | ClC(Cl)C(Cl)Cl | -0.0529%
22 | CC1CCC(=O)O1 (stereo not given) | -0.0083%
23 | CCOP(=S)(OCC)Oc1ncn(-c2ccccc2)n1 | 0.0325%
24 | COc1cc(OC)nc(NC(=O)NS(=O)(=O)c2ncccc2C(=O)N(C)C)n1 | -0.0213%
25 | O=NN1CCCCC1 | -0.0248%
26 | CCCSC(=O)Cl | 0.0018%
27 | COCC(=O)N(c1c(C)cccc1C)N1CCOC1=O | 0.063%
28 | Cc1ncc(CNC(=O)N(CCCl)N=O)c(N)n1 | 0.0336% [at 46 µM]
29 | O=c1oc2ccccc2c(O)c1C1CCCc2ccccc21 (stereo not given) | -0.0294%
30 | CNNC | 0.0477% [at 95.7 µM]
31 | CN(C)CCc1ccc(O)cc1 | -0.146% [at 46 µM]
32 | CCN(CC)C(C)C(=O)c1ccccc1 (stereo not given) | -0.0456% [at 46 µM]
33 | COC(=O)COc1ccc(Cl)cc1Cl | -0.0545%
34 | O=[N+]([O-])c1cccc2cccnc12 | -0.102% [at 95.7 µM]
35 | CN1CCC(O)(c2ccc(F)cc2)C(C(=O)c2ccc(F)cc2)C1 (stereo not given) | 0.255% [at 46 µM]
36 | CCSC(=O)N(CC)C1CCCCC1 | -0.182%
37 | O=[N+]([O-])c1ccc(CBr)cc1 | -0.0116% [at 95.7 µM]
38 | [Cl][Sn]([Cl])([Cl])[Cl] | 0.0609% [at 95.7 µM]
39 | CNC(=O)O/N=C(\C)SC | 0.0103%
40 | NC(=O)c1cc([N+](=O)[O-])cc([N+](=O)[O-])c1 | 0.0091% [at 46 µM]
